Compound activity: PubChem, National Center for Advancing Translational Sciences (NCATS)
This is a sample that favours compounds with a hit; in the whole collection about 19% have one here.
HT1080 IDH1KD tx: toxicity to HT-1080 IDH1 knockdown cells (counter line) | HT-1080 IDH1 knockdown viability, ATP luminescence, 48 h | Potency, µM (series often up to 46.1 µM), for the others: at the top dose activity, negative = toxicity, most hits filed as cytotoxic | 2% of 360,000 active;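 further: potency means the concentration at half of the fitted maximal effect; 0% = DMSO wells and -100% = cell-free medium wells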
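Knockdown cells (IDH1KD HT-1080) received compounds 2 h after plating at 750 cells/well and were kept 48 h at 37 °C in 5% FBS RPMI. A CellTiter-Glo luminescence read gave % activity for curve fitting.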
HT1080NT lethal: kills 2HG-producing HT-1080-NT fibrosarcoma cells | 1.6% of 360,000 active | AID 686970 | Potency, µM (highest dose often 46.1 µM), for the others: at the top dose activity, negative = less viability, most hits filed as cytotoxic | HT-1080-NT fibrosarcoma viability, CellTiter-Glo ATP luminescence, 48 h;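 further: NT is the 2HG producing partner of a matched IDH1 knockdown line; potency means the concentration at half of the fitted maximal effect; 0% = DMSO-treated cells and -100% = media-only wells without cells; nearly all actives have a fitted effect of over 55% in size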
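Compounds were tested in concentration-response format on HT-1080-NT cells for 48 hours at 37 degrees C. Cell viability came from CellTiter-Glo luminescence; curves were classified by r2, response magnitude and activity.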
IL1B secr inh: inflammasome signaling inhibition, IL-1 beta readout | 4.7% of 360,000 active | activity change, % at 57.5 µM | THP-1 LPS/ATP IL-1B secretion, AlphaLISA, 16 h; stronger effect = lower value | AID 743279; in the data active means activity change below about -50%; inconclusive means mostly about -30% to -49%
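THP-1 cells pretreated 1 hr with compounds (up to 57.5 uM final), then stimulated with LPS (250 ng/mL final) plus ATP (1.25 mM final); secreted IL-1B measured by AlphaLISA after 16 hr, decreased signal indicating inhibition.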
DT40 TDP1 CPT: DT40-hTDP1 cell growth loss with CPT | Potency, µM (titrated, usually from 46.2 µM), for inactives: at the top dose activity change, negative = growth inhibition, usual class: inhibitors | 12% of 420,000 active | chicken DT40 Tdp1-/-;hTDP1 cells + 20 nM CPT, ATP luminescence, 48 h | AID 686979; further: potency means the concentration at half of the fitted maximal effect; nearly all actives have a fitted effect of over 55% in size
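Cell growth measured by CellTiter-Glo luminescence after a minimum 48 h, 37 C compound exposure with 20 nM CPT in Tdp1-knockout DT40 cells stably expressing hTDP1, seeded 400/well; qHTS titration format.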
DT40 TDP1 no CPT: qHTS for Inhibitors of human tyrosyl-DNA phosphodiesterase 1 (TDP1): qHTS in cells in absence of CPT; DT40 Tdp1-/- hTDP1 cells, no CPT, ATP luminescence, 48 h; Potency, µM (series often up to 46.2 µM), without a hit: at the highest dose activity change, negative = growth inhibition, usual class: inhibitors; 15% of 420,000 active; AID 686978, 2013; further: potency means the concentration at half of the fitted maximal effect; nearly all actives have a fitted effect of over 55% in size
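Compound effects on proliferation are scored in DT40 Tdp1-/-;hTDP1 cells in the absence of CPT. ATP levels (CellTiter-Glo luminescence) are recorded after a ≥48 hr, 37 °C incubation.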
An asterisk follows results filed as active; ? = inconclusive; nt = not tested or not shown. Unless noted, the call rests on the fitted dose curve; in most records, active means well fitted curve in the direction sought with a large enough effect; inconclusive means small, poorly fitted or top-dose-only effect, or another doubt; inactive means no such curve, though single readings can be large; an effect the other way counts as inactive or inconclusive. Unless noted, on the % scale 0 is the no-effect control and ±100 the full control effect.

SMILES	HT1080 IDH1KD tx	HT1080NT lethal	IL1B secr inh	DT40 TDP1 CPT	DT40 TDP1 no CPT
O=C1CSC2(C(=O)N(Cc3cccc(C(F)(F)F)c3)c3ccccc32)N1c1ccc(F)c(F)c1 (centres undefined)	nt	nt	nt	21µM*	16µM*
CCCCn1c(N)c(N(CC(C)C)C(=O)Cc2ccc(S(=O)(=O)N3CCOCC3)s2)c(=O)[nH]c1=O	14%	-6%	12	-5%	1%
CCNC(=S)N1CCN(CC)CC1	19%	23%	-2	0%	-3%
COc1cc2nc(Nc3cccc(C)c3)nc(N)c2cc1OC	nt	nt	nt	12µM*	3.3µM*
CCOC(=O)c1ccc(N2C(=O)c3n[nH]c(-c4cccs4)c3C2c2cccc(OC)c2)cc1 (centres undefined)	nt	nt	nt	26µM*	10µM*
C/C=C/c1ccc(OCCCNCC(C)O)c(OC)c1 (centres undefined)	-15%	-20%	-10	?	?
O=C(C1CCCN(S(=O)(=O)c2ccc(Br)s2)C1)N1CCN(c2ccc(F)cc2)CC1 (centres undefined)	nt	nt	nt	18µM*	12µM*
Fc1cccc(Cl)c1/C=N/Nc1ccccn1	-14%	-17%	10	4%	-26%
COc1ccc(S(=O)(=O)N(CC(=O)NCC2CCCO2)C2CCCCC2)cc1OC (centres undefined)	-3%	-6%	11	-17%	-21%
CC/C(=N\NC(N)=O)c1ccc(OC(F)F)cc1	3%	0%	-20	-1%	-12%
COc1ccc(-c2cc3nc(C)c(C)c(N4CCN(C(=O)c5ccoc5)CC4)n3n2)cc1	-6%	-9%	2	?	18µM*
COc1ccccc1/C=C/C(=O)NC(=S)Nc1ccccn1	8%	7%	16	-3%	-6%
Cc1cccc(CSc2ncc(CO)n2Cc2ccc(F)cc2)c1	nt	nt	nt	21µM*	16µM*
COc1ccc(C2/C=C\CN(S(=O)(=O)c3ccc(C)cc3)[C@H](Cc3ccccc3)C(=O)N2Cc2ccc(F)cc2)cc1 (some centres undefined)	8%	10%	12	?	?
Cc1ncc(CO)c(/C=N/NC(=O)c2cc(Br)ccc2O)c1O	?	?	95	16µM*	16µM*
O=C1CCNc2c(Cl)cccc21	18%	9%	32	-10%	-23%
NC(=O)c1ccccc1OCC(=O)N1CCc2ccccc2C1	-3%	-3%	11	?	13µM*
CCN(CC)c1nc(N)c2c(N)nc(OC)cc2c1C#N	0%	4%	-2	15µM*	23µM*
Nc1nnc(SCc2c(F)cccc2Cl)s1	1%	-1%	-8	9%	-18%
Cc1ccc(S(=O)(=O)NCc2ccncc2)cc1C	23µM*	-5%	-7	2.9µM*	1.3µM*
O=C(Cn1c(=O)n(Cc2nc(-c3ccccc3)no2)c(=O)c2cc3c(cc21)OCO3)Nc1cccc(C(F)(F)F)c1	nt	nt	nt	13µM*	9.2µM*
CCCn1c(SCc2cc(=O)[nH]c3ccccc23)nc2c1c(=O)n(C)c(=O)n2C	3%	-8%	5	?	-29%
Cc1cc(C)c2cc(C(=O)Nc3ccc(C)c(F)c3)[nH]c2c1	-12%	-5%	-3	?	4%
Cc1cc(C)cc(NC(=O)CC(C)n2nc(C)cc2C)c1 (centres undefined)	nt	nt	nt	21µM*	?
Cc1cccc(C(C)C)c1NC(=O)C(C)OC(=O)Cn1cnc2c1c(=O)n(C)c(=O)n2C (centres undefined)	4%	-2%	0	2%	-1%
SMILES	HT1080 IDH1KD tx	HT1080NT lethal	IL1B secr inh	DT40 TDP1 CPT	DT40 TDP1 no CPT
CCCNC(=O)c1c(N)n(-c2cc(OC)cc(OC)c2)c2nc3ccccc3nc12	-25%	-19%	-55*	?	?
CN(C)C(=O)CNC(=O)Cc1ccccc1	nt	nt	nt	-1%	2%
CCS(=O)(=O)c1nc(S(=O)(=O)c2ccc(C)cc2)c(NCCCn2ccnc2)s1	9%	7%	-14	0%	16%
O=C(C[n+]1cc(-c2ccccc2)n2c1CCC2)Nc1nc(-c2ccc(F)cc2)cs1	-7%	-10%	0	?	16µM*
CCOC(=O)c1scc(-c2ccc(C)cc2)c1S(=O)(=O)Nc1cc(OC)ccc1OC	nt	nt	nt	9.2µM*	3.7µM*
CCOC(=O)C1=C(C)NC(C)=C(C(=O)OCC)C1C(=O)OCC(=O)N1CCC(C)CC1	-5%	-4%	-5	0%	-14%
COc1ccc(-c2cccc(C(=O)Nc3ccc(OC)c(OC)c3)c2)cc1	?	?	19	-18%	-20%
CC(C)n1c(Oc2ccc(F)cc2)nc2c1c(=O)n(C)c(=O)n2C	6%	2%	46	3%	-16%
O=C(N/N=C/c1cc2c(cc1Br)OCO2)c1c[nH]c2ccccc12	-10%	-14%	?	?	21µM*
O=C(Nc1ccc(Cl)cc1)Nc1ccc(Br)cn1	16%	?	-14	18µM*	18µM*
COC(CNC(=S)Nc1ccc([N+](=O)[O-])cc1)OC	0%	2%	38	1%	4%
COc1ccc(CC(=S)N2CCOCC2)cc1	12%	13%	40	?	18µM*
CCOc1ccc2nc(N3C(=O)/C(=C/c4ccccc4)NC3=S)sc2c1	9%	2%	20	23µM*	?
COc1cccc(NC(=O)CSc2c3c(nc4ccccc24)CCCC3)c1	?	-10%	-96*	23µM*	21µM*
O=C1C2C(C(=O)N1c1ccncc1)C1C=CC2C12CC2 (centres undefined)	7%	13%	25	?	-19%
CCCCC(=O)NC(c1cccc([N+](=O)[O-])c1)c1c(OC(C)=O)ccc2ccccc12 (centres undefined)	?	-30%	-17	?	?
O=C(O)/C(=C\c1ccc(-c2ccccc2[N+](=O)[O-])o1)c1ccccc1	-1%	-3%	19	-15%	-9%
CC(C)c1noc(-c2ccccc2OCC(=O)Nc2ccc([N+](=O)[O-])cc2)n1	nt	nt	nt	-4%	-13%
COc1cccc(CNC(=O)CSCc2cnn(-c3ccccc3)c2-n2cccc2)c1OC	-2%	-7%	?	26µM*	?
